Data reported in PubChem BioAssay (NCATS).
Results filed as inconclusive are left out. Entries that show only a call come without a potency. Activity calls are given as the source filed them. Calls come from the whole dose curve.

Columns and labels:
[1] = Cytotoxicity counterscreen for inhibitors of SARS-CoV-2 cell entry (AID 1645845); note: nearly all actives have a fitted effect of over 50% in size
Summary of the method: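 After a 15 min room-temperature ATPLite 1step step, luminescence reflected ATP remaining in HEK293-ACE2 cells exposed to compound for 1 h plus 48 h at 37 C, with percent activity set by cell and no-cell controls.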

[2] = Primary qHTS to identify inhibitors of SARS-CoV-2 cell entry (AID 1645846); details: activity change, negative = inhibition: at 57.1 µM (top of the series) unless noted; note: nearly all actives have a fitted effect of over 45% in size
Summary of the method: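 Entry measured by luciferase signal 48 h after adding SARS-CoV-2-S pseudotyped MLV particles to HEK293-ACE2 cells preincubated 1 h with compounds. Normalisation: bald particles and spike particles.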

| Compound | Potency [1] | Potency [2] | activity change, negative = inhibition [2] | activity change, negative = cytotoxicity [1] |
| --- | --- | --- | --- | --- |
| O=C1c2ccccc2C(=O)c2c1ccc(O)c2O | inactive | inactive |  |  |
| C[C@H]1C[C@@H]2[C@H]([C@@H](O)C[C@@]3(C)[C@H]2CC[C@]3(O)C(=O)CO)[C@@]2(C)C=CC(=O)C=C12 | inactive | inactive |  |  |
| O=C1[C@@H]2[C@H]3CC[C@H](C3)[C@@H]2C(=O)N1CCCCN1CCN(c2ncccn2)CC1 | inactive |  | -0.993% |  |
| Cc1ccc(C(=O)c2ccc(CC(=O)O)n2C)cc1 | inactive | inactive |  |  |
| Nc1nc(-c2ccccc2)c(Br)c(=O)[nH]1 | inactive | inactive |  |  |
| C[C@@H](O)[C@H]1C(=O)N2C(C(=O)O)=C(SCCN=CN)C[C@H]12 | inactive | inactive |  |  |
| C[N+](C)(C)CCCCCC[N+](C)(C)C | inactive |  | -3.21% |  |
| C[C@]12C=CC(=O)C=C1[C@@H](F)C[C@@H]1[C@@H]2[C@@H](O)C[C@@]2(C)[C@H]1CC[C@]2(O)C(=O)CO | inactive | inactive |  |  |
| Cc1ccnc(NS(=O)(=O)c2ccc(N)cc2)n1 | inactive | inactive |  |  |
| O=C(O)Cc1cccc(-c2cc(CCCCCCc3ccc(O[C@H]4O[C@H](CO)[C@@H](O)[C@H](O)[C@@H]4O)c(-c4cccc(CC(=O)O)c4)c3)ccc2O[C@H]2O[C@H](CO)[C@@H](O)[C@H](O)[C@@H]2O)c1 |  |  | -14.7% [at 0.702 µM] | 4.02% [at 0.702 µM] (inactive) |
| CC[N+](C)(CC)CCOC(=O)C1c2ccccc2Oc2ccccc21 | inactive | inactive |  |  |
| NC(N)=Nc1nc(CSCC/C(N)=N/S(N)(=O)=O)cs1 | inactive | inactive |  |  |
